Growth inhibition data for 40 molecules are collected here from PubChem BioAssay (NCI).

Compounds without any hit were thinned out: in the full panel of roughly 79,000, 15% have a hit. A number with no mark means an inactive call. Calls of active or inactive are those of the source. No stated cut-off is given here; in the data, active means growth inhibition above about 70%; inactive means the rest.

This experiment can be described thus: NCI Yeast Anticancer Drug Screen. Data for the mec2-1 strain (AID 157). The following applies: S. cerevisiae mec2-1 strain, at 50.0 µM, stronger effect = higher value. The protocol: Growth inhibition of yeast strains with defined genetic alterations is measured as a screen for potential anti-cancer activity. Selected strains with alterations in DNA damage repair or cell cycle control were exposed to compounds and growth inhibition was measured relative to vehicle treated controls. The strain used in this assay is mec2-1
Regarding `CC1(c2ccc3ccccc3c2)CCC(=O)O1` (stereo not given), the growth inhibition is -30%.
As for `O=C1NC(=O)C(c2ccccc2)(C2CCC2)N1` (stereo not given), the growth inhibition was -33.1%.
The same measure for `O=C(CCc1ccc(O)cc1)N/N=C/c1cc(Br)ccc1O`: -38.4%; for `c1ccc(N(c2ccccc2)c2ccccc2)cc1`: -14.7%.
Take `COc1ccc(CNc2ccccn2)cc1`: the growth inhibition was 13.5%.
The value for `OCc1ccccc1OC1OC(CO)C(O)C(O)C1O` (stereo not given) was 2.6%.
The same measure for `S=C=NC1CCCCCCCCCCC1`: -3.9%; for `COc1cc([C@H]2OC[C@H]3[C@@H]2CO[C@@H]3c2cc(OC)c3c(c2)OCO3)cc(OC)c1OC`: -2.25%; for `Cc1ccc(S(=O)(=O)NCN2C(=O)c3ccccc3C2=O)cc1`: -3.85%.
The same measure for `N#CC1(C#N)C2CCCCC23OC(=N)C1(C#N)C(c1ccco1)O3` (stereo not given): 19.7%.
`O=S(=O)(O)c1cc(O)c2c(O)cc(S(=O)(=O)O)cc2c1`: the growth inhibition is -20.1%.
For the molecule `O=c1oc(-c2ccccc2)nc2cc(Cl)ccc12`, the growth inhibition is 0.25%.
The value for `CC(=O)C(/C=N/C(N)=O)=C(/C)O` was -7.5%; that for `CC1=C2NCN(C)N=C2C(C#N)(C#N)C1(C#N)C#N` was 35.4%.
Take `Cc1ccc(CNc2cccc([N+](=O)[O-])c2)cc1`: the growth inhibition is -13.6%.
As for `CC1=NOC(=O)C1C(C)(C)C1C(=O)ON=C1C` (stereo not given), the growth inhibition was -0.7%.
The same measure for `CC(=O)NCc1cc(CNC(C)=O)c(C)cc1C`: -13.7%; for `CC(=O)c1ccc(NC(=O)/C(CC(=O)/C=C/c2ccccc2)=N/NC(N)=S)cc1`: -32.4%.
The same measure for `Oc1cc(Br)ccc1C=Nc1ccc(N2CCCCC2)cc1`: 10.5%.
The same measure for `C[N+]12OC3CC1C1OC1C2C3` (stereo not given): -9.4%; for `C/C(O)=C/c1nc2sc(C)c(C)c2c(=O)s1`: 9.35%.
On to `O=S(=O)(O)c1cccc2cccc(Cl)c12`, for which the growth inhibition is -7.4%.
With `CCCCCCCCCCCCCCCCOc1ccc(C(=O)NN)cc1N`, the growth inhibition was -29.9%.
For the molecule `COC(=O)c1cc(C#N)[nH]c1-c1ccsc1`, the growth inhibition is -8%.
The value for `O=C(Nc1cccc(NC(=O)C(=O)C2CCC3=C(Sc4ccccc4N3)C2=O)n1)C(=O)C1CCC2=C(Sc3ccccc3N2)C1=O` (stereo not given) was 13.8%; that for `N#[N+]c1c(O)cc(S(=O)(=O)O)c2ccccc12` was -8.45%; that for `CCOc1ccc(/C=N/NS(=O)(=O)c2ccc(C)cc2)cc1` was -34.5%.
On to `C(=N\n1cnnc1)/c1ccc2c(c1)CCC2`, for which the growth inhibition was -34.5%.
The value for `COC(=O)/C=C\C(C#N)(C#N)N=Cc1ccsc1` was 75.5% (active).
The same measure for `CCOC(=O)NC(C)(C)CN(C(=O)OCC)C(C)(C)CO`: -26.2%; for `Cc1cccc(C)c1NC(=S)N(C)C`: -7.3%; for `COc1ccc(NC(=S)Nc2ccccn2)cc1`: -12.3%.
The value for `COc1ccc(-c2cc(=O)c3c(O)cc(C)cc3o2)cc1OC` was -25.6%; that for `Cc1ccc(/C=N/Nc2nc3ccccc3s2)s1` was -4%; that for `c1ccc2c(c1)OCCOCCOc1ccccc1OCCOCCO2` was 10.8%.
In the case of `COc1cc(-c2cc(=O)c3c(O)cc(C)cc3o2)cc(OC)c1OC`, the growth inhibition is -9.8%.
In the case of `CC(O)Cn1cnc2c1c(=O)n(C)c(=O)n2C` (stereo not given), the growth inhibition was -42.8%.
The value for `CCCCCCCCCCCCOc1ccccc1C=O` was -29.8%.
The value for `CC(=O)C1=C(C)N2C(=NC3=C(CCc4ccccc43)C2c2ccc(Cl)cc2)S1` (stereo not given) was -14.6%; that for `O=C1OC(c2ccccc2)=N/C1=C/c1cccs1` was -23.1%.
